# Laboratory results published in the supplement of paper PMC6555819.
# Assays:
# Assay in all cases: PBM binding z-score (relative to random genomic background probes); higher = stronger binding; sequences stand for … in GC…GCGATTGACAGCGTAGAATGAAGG
# [1] = system: RARb homodimer (NR concentration 270 nM)
# Method in brief: (§1)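 Probes were double-stranded and carried 34-nt variable regions with direct-repeat seeds, single-nucleotide variants, half-site ablations and random human genomic background sequences, printed on custom Agilent 4×180K protein-binding microarrays. Arrays were incubated 1 h with ligand-free nuclear receptor dimers in PBS pH 7.4, 2% milk, 0.02% Triton X-100, 1 mM DTT, 0.2 mg/mL BSA and 0.4 mg/ml salmon testes DNA. Antibodies against each partner (one per run) detected binding, and scanned fluorescence was regression-normalized. Binding z-scores use the random background probes as reference.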
# [2] = system: RARg:RXRa (NR concentration 270 nM, RXRa partner concentration 90 nM)
# Method in brief: as §1
# [3] = system: RARg homodimer (NR concentration 270 nM)
# Method in brief: as §1
# [4] = system: RXRa DBDmut IVT, anti-RXR (DBD mutation: RXRa K156A/R161A, NR concentration 90 nM)
# Method in brief: as §1
# [5] = system: RXRa homodimer (NR concentration 180 nM)
# Method in brief: as §1
# [6] = system: THRa:RXRa (NR concentration 90 nM, RXRa partner concentration 90 nM)
# Method in brief: as §1
# [7] = system: THRa homodimer (NR concentration 90 nM)
# Method in brief: as §1
# [8] = system: VDR homodimer (NR concentration 270 nM)
# Method in brief: as §1
Sequence,PBM binding z-score [1],PBM binding z-score [2],PBM binding z-score [3],PBM binding z-score [4],PBM binding z-score [5],PBM binding z-score [6],PBM binding z-score [7],PBM binding z-score [8]
CCTCGGAGGACAGAAGGTCCGAGCTGTCCGCTTT,-0.0245,-0.392,-0.0646,0.0399,-1.02,-0.359,-0.311,0.0219
CCTGACAGGTGAGAAGGTAACTCAGCCTCGATTA,0.33,0.701,0.393,-0.0911,0.509,0.346,-0.0701,-0.656
TCGAGTTGGTCAAAGGTCACACACTCGAAATGCG,4.92,6.93,5.89,2.1,8.01,3.94,1.19,2.78
CCTAGTAGGCCAATCTGGGTCACTCAAGGCTTGA,2.52,1.43,1.67,-0.0412,0.813,3.89,0.525,-0.107
CCTCGGAGGCCAACAGGAGGTCAGAGCTGCCAGA,3.63,4.76,3.41,-0.221,2.34,2.41,0.431,0.821
TAGCCTAGGTCATTGGTCCAGTATAGTACGCATC,2.86,3.61,3.82,1.98,2.74,2.84,1.47,1.51
TCTATTAGTTGATTAGGGCAACCAAAACAGCGGA,0.623,0.694,0.677,0.92,0.57,0.825,0.291,0.358
TCTGCTAGGTCAACGACGGTCAGCTAATCTGCTA,3.74,4.42,5.58,1.13,2.74,3.48,0.555,-0.198
TCTTGTAGATCAAAGGTTAAGTAAGCCGAAGCCT,1.76,2.18,1.14,0.911,3.27,1.92,-0.293,-0.446
TGTTAAAGTTCAAAGGTAACGTAAGTATCCACAC,3.61,5.89,5.47,4.41,6.91,3.42,0.278,2.82
CGTCAAAGTGCAACTAAGGTAACGTAAAGCACGC,1.18,1.58,1.59,1.13,0.815,4.99,1.18,0.128
CCTACTGTGCCATCAGGTCATTGATATCAACGTT,2.98,2.18,1.93,1.69,1.53,3.64,3.95,2.39
ATCTCTAGGTAAAGTTCAGGGAAAGATCGATAGA,2.7,2.5,2.77,1.38,1.98,1.61,0.441,2.18
GCTCGGAAGACAAGGTCAGAGCTTTGTCCGTAGA,2.34,2.28,1.86,0.349,2.11,2.52,0.95,0.19
CAGCCTACGTCAGGGCCAGTATAGGAGGAACGTT,-0.0418,-0.371,-0.021,-0.885,-0.169,-0.415,-0.292,-0.285
TCATATAGGTAAGACAGGTGAAAGTCGGCATCTA,0.625,0.754,0.411,1.36,1.02,0.828,0.209,0.18
CCAGACAGGTGAGAAGGTAACGCAGCCTCGATTA,0.798,0.793,0.415,0.201,0.556,0.331,0.41,-0.143
AGGATGAGGTTACCAAAGATCAGGGAAACGCTTG,1.18,1.94,1.65,0.402,2.51,2.67,1.29,0.534
AGTCAAAGTTCAGGACGAGGTAACGTCAAGCACG,3.13,4.98,4.9,2.71,3.29,3.98,1.52,2.33

Sequence,PBM binding z-score [1],PBM binding z-score [2],PBM binding z-score [3],PBM binding z-score [4],PBM binding z-score [5],PBM binding z-score [6],PBM binding z-score [7],PBM binding z-score [8]
CGTCCGAGGTCAGAGAGGTCAGTGAATGCCGAGT,5.44,6.94,7.68,3.68,6.87,4.59,3,6.58
ATATGTAGGTTATCGGGTCCTTCAGTTTGCGCAT,0.87,0.677,0.506,0.751,0.855,0.708,0.719,1.51
ATCTCTAGGGAACCAAGTTCAGTGAATGCCGAAC,1.21,0.277,0.53,0.569,0.332,0.497,-0.301,2.58
TTACCAAGGTGATCTGAGGTCGTTGATCCAACTC,1.63,0.881,0.757,0.903,1.37,4.77,2.67,2.96
TAGCCTAGGACAGATCGGGCCAGTATACGCTATA,-0.402,-0.336,0.0371,-1.01,-0.257,0.511,-0.623,-0.922
TCTAGTTGGTCACGAAGGTCACACACGACGGGTA,4.07,4.7,5.06,1.09,4.24,3.02,1.5,2.09
ATCTCTAGGTAAAAGTTCAGTAAATCCCGAGGAT,2.41,1.83,1.94,0.937,1.61,1.38,0.269,2.01
TTACCAAGGTGAAATGTCGTTGATGCACGCCTTG,0.644,0.864,0.648,0.115,1.16,1.82,0.71,-0.183
TCTTGTAGTTCAGCAGGTTAAGAAAGCTGGCCAA,1.53,1.8,1.25,1.53,1.12,0.683,0.0556,0.942
GGAACGAGGGCATTCGACTTGATAGCATGGCGAT,0.502,1.11,1.52,3.17,0.731,0.81,-0.453,2.32
ATATGTAGGTTAAGGGTCGTTCAGGTTGGTTCGC,2.6,2.82,1.63,1.64,3.9,2.48,1.75,2.58
CCGACTGTGGCAAGGTTACCATAACGCACAGCCA,1.13,0.293,0.461,0.0244,0.97,1.2,0.526,0.243
TCGAGTAGGTTAGGGGCATTCGGAATGGCGTCGA,0.742,0.5,-0.0301,0.0579,0.52,0.777,0.132,0.956
AGAAAGAGGTTAAGATCAGGGAAACAGAATACAT,1.42,2.54,1.86,0.244,2.82,2.02,0.45,0.57
CGAACTAGGTAATTGACAGGACAGTGAATAGTAA,0.027,0.00313,0.198,0.0767,-0.137,0.166,-0.0579,-0.054
CCTAGCAGGCCAATCTGCGTCACTCAAGGCTTGA,-0.405,-0.524,-0.155,0.164,-0.602,-0.51,-0.515,-0.294
CCAACTAGGTCAAGGTCAAAGTCGGTTTGTGCCA,5.31,6.08,6.54,3.17,5.72,4.33,4.25,4.39
TCATATAGTTAAATGCTAGGTGAAAGTCCGATCT,0.141,0.1,0.364,1.68,0.476,0.852,0.605,0.158
TAGCCTAGGTCATTGGGCCAGTACAGTACGCATC,3.02,3.95,4.57,1.77,3.3,2.91,0.878,1.28

Sequence,PBM binding z-score [1],PBM binding z-score [2],PBM binding z-score [3],PBM binding z-score [4],PBM binding z-score [5],PBM binding z-score [6],PBM binding z-score [7],PBM binding z-score [8]
CCTACTGGGCCAAAATGGTCATTGATGCCGATAA,0.177,0.104,0.0823,-0.811,-0.05,-0.37,-0.637,-0.747
TAGCCTAGGTCAGATCGGGCCGGTATACGCTATA,1.98,2.67,3.43,-0.551,0.992,3.11,0.09,-0.328
ATCTAAAGGTCGACGAGGTGAGTATACACCGTTT,3.05,4.38,4.38,1.52,4.1,3.82,0.836,1.29
CCTACTGGGCCAAGGTCGTTGATCAGTCAAAGCA,0.763,0.488,0.541,-0.262,0.465,1.31,0.184,1.19
CGAACTAGGTCATCCAGGACGGTGAATACATTGA,2.81,4.14,4.7,1.85,3.01,3.07,1.04,1.3
CTGACTGGGGCAGAAAGGTTACCATACCATCCGG,2.57,2.08,1.66,-0.154,1.88,1.34,-0.00368,0.339
CCTATTAGTTGACCATAAGGTCAACCGAAGCTCG,4.8,4.83,4.07,1.77,4.39,4.27,5.15,3.25
CGAACTAGGTCACAACAGGACAGTGAAGGATGAT,3.02,4.09,4.79,1.63,2.91,4.09,1.16,0.27
GTACCAAAGTGAATAGGTCGTTGATGAGTAGGCG,0.226,0.205,0.383,-0.282,0.584,-0.048,-0.733,-0.0624
CCGAGTAGGTTATGGGGCATTCATGCAACGGTGA,0.909,0.699,0.725,0.0977,0.697,0.148,-0.334,0.21
TCTAATAGTTGATTAGGGCAACCGAAACAGCGGA,0.599,0.338,0.66,0.755,0.708,0.551,-0.0484,-0.0344
ATCTCTAGGTAAGACTCAGTCCAGTGAAGAACGC,0.112,0.208,0.132,0.459,0.144,0.31,0.282,0.336
ATCTCTAGGTAAAGCTAGTTCAGTGAATGCAAAT,0.208,0.0635,0.23,-0.0872,0.134,1.15,0.00789,0.525
AGAATGAGATTATACGTAGATCAGGGAAGAAAGT,-0.466,0.0162,0.288,-0.678,-0.166,-0.438,-0.705,0.0852
ACTATTAGTAGACTTAGGGCAACCGATACGACGC,0.674,0.363,0.941,0.409,0.292,0.596,0.558,0.227
TGCATGAGGTTATAAGATCAGGGAACGTTGCAAA,0.168,1.64,1.08,1.32,1.84,1.93,0.273,0.679
ACAATGAGGTTATTAAGATCAGGGAATTGCGGTC,1.27,1.45,1.33,2.17,1.83,2.23,1.09,1.61
CCGTCTGGGGCATAAGGTTACCATAAGCCAGCCC,1.92,1.86,1.18,-0.715,1.23,2.17,1.31,0.173
